The record followed here is PubChem BioAssay (NCATS).

Inconclusive results are not listed. Entries that show only a call come without a potency. Active and inactive are the calls of the source. The call rests on the fitted dose curve; in most records, active means well fitted inhibition curve with a large enough effect; inconclusive means small, poorly fitted or top-dose-only effect; inactive means no such curve, though single readings can be large or run the other way.

For test [1], the system named is Zika virus NS2B-NS3 protease (unlinked complex). As to the kind of experiment: Primary screen GU Rhodamine qHTS for Zika virus inhibitors: Unlinked NS2B-NS3 protease assay (AID 1347159). Further: nearly all actives have a fitted effect of over 60% in size. In a few lines:
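Compounds, tested up to 114 microM, were incubated for 15 minutes with 25 nM unlinked NS2B-NS3 protease at pH 8.0. Cleavage of 1.5 microM Rhodamine110 substrate was then followed by fluorescence for 15 minutes.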
A general note: In qHTS, concentration-response curves come from the screen itself.

The test system of test [2] is Zika virus NS2B-NS3 protease (linked construct). Briefly: Primary screen NINDS Rhodamine qHTS for Zika virus inhibitors (AID 1347160). Further: nearly all actives have a fitted effect of over 55% in size. The method, boiled down: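 Percent inhibition, normalized to uninhibited and enzyme-free controls, is fitted to a 4-parameter Hill equation. Fluorescence change comes from a 15-min cleavage of 1.5 microM bis-peptide Rhodamine110 substrate by 25 nM linked NS2B-NS3 at room temperature.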

As for `C=C1C(=O)O[C@@H]2[C@H]1CC[C@H](C)[C@]1(CCC(=O)O1)C2(C)O` (some centres not stated), the Potency entry in test [1] and in test [2] was “inactive” in each case.
For `CNS(=O)(=O)c1ccccc1Nc1nc(Nc2ccc(N3CCN(C)CC3)cc2OC)ncc1Br`, the Potency result in test [1] and in test [2] was “inactive” each time.
`O=C(NO)c1ccc(CC(=O)N(CCO)c2ccccc2)cc1`: the Potency result in test [1] and in test [2] was “inactive” throughout.
Regarding `CC1=CC2/C=C(\C)CCC(O)C/C=C/C(=O)OC23C(=O)NC(CC(C)C)C3C1C` (configuration not stated), the Potency result in test [1] and in test [2] was “inactive” in each case.
Regarding `COc1ccc(S(=O)(=O)n2cnc3cc(C)c(C)cc32)cc1`, the Potency result in test [1] and in test [2] was “inactive” each time.
On to `CC(CCC1(O)OC2CC3C4CC=C5C[C@@H](O[C@@H]6O[C@H](CO)[C@@H](O[C@@H]7O[C@@H](C)[C@H](O)[C@@H](O)[C@H]7O)[C@H](O)[C@H]6O[C@@H]6O[C@@H](C)[C@H](O)[C@@H](O)[C@H]6O)CC[C@]5(C)C4CC[C@]3(C)[C@@]2(O)[C@@H]1C)CO[C@@H]1O[C@H](CO)[C@@H](O)[C@H](O)[C@H]1O` (some centres not stated), for which the Potency entry in test [1] and in test [2] was “inactive” each time.
In the case of `COCCNCc1ccc(-c2cc3nccc(Oc4ccc(NC(=O)C5(C(=O)Nc6ccc(F)cc6)CC5)cc4F)c3s2)nc1`, the Potency entry in test [1] and in test [2] was “inactive” throughout.
For the compound `COc1ccc2nc(-c3cc(OC)c(OC)c(OC)c3)cc(C(=O)NCC(=O)Nc3ccc(C(C)=O)cc3)c2c1`, the Potency result in test [1] and in test [2] was “inactive” in each case.
On to `COc1ccc(-c2cc3onc(-c4ccncc4)c3c(=O)n2C)cc1`, for which the Potency result in test [1] and in test [2] was “inactive” throughout.
As to `CN1CCN(c2ccc(-c3cccc(CN4CCOCC4)c3)cc2NC(=O)c2c[nH]c(=O)cc2C(F)(F)F)CC1`, the Potency result in test [1] and in test [2] was “inactive” throughout.
Regarding `CC(C)S(=O)(=O)c1ccc2nccc(Nc3ccc4scnc4c3)c2c1`, the Potency result in test [1] and in test [2] was “inactive” in each case.
